Each structure is given as a SMILES string. Structures can show the parent of a compound that is named as a salt. The campaign covered roughly 5,800 compounds. About 620 (11%) showed activity. The sample holds actives, similar compounds and a random draw of the others, so the mix is not that of the screen. Unmarked numbers belong to inactive results.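 How the source made its calls: active = score above a cut-off or among the top three wells of a plate; in these data no inactive exceeds 0.85.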 Where only a bound is given, the exact number is not on record here.

The assay concerns primary human hepatic stellate cells (donor 1). In words: scaled lipid accumulation score (0 = DMSO-like, 1 = nortriptyline-like); higher = stronger HSC inactivation (lipid re-accumulation), active = hit call of the paper. The note with it: 48 h.
The mark [1] stands for this setting: library stock concentration: 1 mM.
Setting [2] is: library stock concentration: 10 mM.
Setting [3] is: library stock concentration: 100 uM.

As for `c1cc(N2CCNCC2)c2cc[nH]c2c1` [4-(1-piperazinyl)-1H-Indole (hydrochloride)], the “scaled lipid accumulation score” value under setting [1] was no more than 0.

In the case of `CNCCCCCCN(C)N(O)N=O`, the “scaled lipid accumulation score” value under setting [1] was 0.005.

As to `OC1CCCCC1N1CCC(c2ccccc2)CC1` (stereo not given), under setting [2], the “scaled lipid accumulation score” value was no more than 0.

In the case of `OC1CCCCC1N1CCC(c2ccccc2)CC1` (stereo not given) [Vesamicol hydrochloride], the “scaled lipid accumulation score” value (library stock concentration: 6.8 mM) is no more than 0 and the “scaled lipid accumulation score” value under setting [2] is no more than -0.027.

For the compound `NC(=O)C[S@@+]([O-])C(c1ccccc1)c1ccccc1`, the “scaled lipid accumulation score” value under setting [2] was no more than 0.

With `CCCCC[C@@H](/C=C/C=C\C/C=C\C/C=C\CCCC(=O)O)OO`, under setting [3], the “scaled lipid accumulation score” value is no more than -0.01.

Take `CCCCC/C=C\C/C=C\C/C=C\C/C=C\CCCC(=O)Nc1cccc(O)c1` [N-(3-hydroxyphenyl)-Arachidonoyl amide]: the “scaled lipid accumulation score” value under setting [1] is 0.053.

Take `CCN(CC)CCOC(=O)C(O)(c1ccccc1)c1ccccc1`: the “scaled lipid accumulation score” value under setting [2] was no more than 0.

Regarding `CCCCC/C=C\C/C=C\C/C=C\C/C=C\CCCC(=O)NCCF` [Arachidonoyl-2'-Fluoroethylamide], the “scaled lipid accumulation score” value under setting [1] is no more than 0.

`CCCN1CCc2cccc3c2[C@H]1Cc1ccc(O)c(O)c1-3` [R(-)-Propylnorapomorphine hydrochloride]: under setting [2], the “scaled lipid accumulation score” value is no more than -0.038.

For `CCCCCCCCCC(=O)OC[C@H](COP(=O)([O-])OCC[N+](C)(C)C)OC(=O)CCCCCCCCC` [1,2-Didecanoyl PC], under setting [1], the “scaled lipid accumulation score” value was no more than 0.

For `c1ccc2sc(C3(N4CCCCC4)CCCCC3)cc2c1` [BTCP hydrochloride], the “scaled lipid accumulation score” value under setting [2] is 0.74.

Turning to `S=C=Nc1cccc(C2(N3CCCCC3)CCCCC2)c1` [Metaphit], the “scaled lipid accumulation score” value under setting [2] was 0.949 (active).

On to `c1ccc2sc(C3(N4CCCCC4)CCCCC3)cc2c1` [BTCP maleate], for which the “scaled lipid accumulation score” value under setting [2] is 0.248.

For the compound `COC(=O)[C@@H](N)CCCNC(=N)N[N+](=O)[O-]` [L-NAME hydrochloride], the “scaled lipid accumulation score” value under setting [2] was no more than 0.

Consider `COC(=O)[C@@H](N)CCCNC(=N)N[N+](=O)[O-]`, for which the “scaled lipid accumulation score” value (library stock concentration: 21.4 mM) is no more than -0.012.

On to `COC(=O)[C@@H](N)CCCNC(=N)N[N+](=O)[O-]` [L-NAME (hydrochloride)], for which the “scaled lipid accumulation score” value under setting [1] is no more than 0.

On to `COC(=O)[C@@H](N)CCCNC(=N)N[N+](=O)[O-]` [NG-Nitro-L-arginine methyl ester hydrochloride], for which the “scaled lipid accumulation score” value under setting [2] is 0.047.

Turning to `c1cc2ccsc2c(N2CCNCC2)n1` [7-Piperazin-1-yl-thieno[2,3-c] Pyridine (hydrochloride)], under setting [1], the “scaled lipid accumulation score” value is no more than 0.

On to `c1cc(N2CCNCC2)c2cnccc2c1` [8-piperazin-1-yl-Isoquinoline (hydrochloride)], for which the “scaled lipid accumulation score” value under setting [1] is 0.005.

Take `Oc1ccc2c3c1O[C@H]1[C@@H](O)CC[C@@]4(O)[C@@H](C2)N(CC2CCC2)CC[C@]314` [Nalbuphine hydrochloride]: the “scaled lipid accumulation score” value was no more than 0. Also, where the note is “library stock concentration: 5.1 mM”, the “scaled lipid accumulation score” value was 0.02. Moreover, the “scaled lipid accumulation score” value under setting [2] is no more than 0.

As to `Oc1ccc2c3c1O[C@H]1c4c(c5ccccc5n4Cc4ccccc4)C[C@@]4(O)C(C2)N(CC2CC2)CC[C@]314` [N-Benzylnaltrindole hydrochloride], the “scaled lipid accumulation score” value under setting [2] is 0.77.

In the case of `CS(=O)(=O)O.Oc1ccc2c3c1O[C@H]1c4oc5ccccc5c4C[C@@]4(O)C(C2)N(CC2CC2)CC[C@]314` [Naltriben mesylate], the “scaled lipid accumulation score” value under setting [2] is 1.27 (active).

With `Oc1ccc2c3c1O[C@H]1c4oc5ccccc5c4C[C@@]4(O)[C@@H](C2)N(CC2CC2)CC[C@]314` [Naltriben mesylate], the “scaled lipid accumulation score” value (library stock concentration: 4.8 mM) was 0.403.

Take `Oc1ccc2c3c1O[C@H]1[C@@H](O)CC[C@@]4(O)[C@@H](C2)N(CC2CCC2)CC[C@]314` [Nalbuphine]: the “scaled lipid accumulation score” value under setting [2] was 0.075.

For `NC(N)=Nc1ccc2[nH]c3c(c2c1)C[C@@]1(O)[C@H]2Cc4ccc(O)c5c4[C@@]1(CCN2CC1CC1)[C@H]3O5` [GNTI dihydrochloride], under setting [2], the “scaled lipid accumulation score” value is no more than -0.006.

Regarding `CS(=O)(=O)O.Oc1ccc2c3c1O[C@H]1c4oc5ccccc5c4C[C@@]4(O)C(C2)N(CC2CC2)CCC314` (stereo not given in full) [Naltriben methanesulfonate], the “scaled lipid accumulation score” value under setting [2] was 1.11 (active).

Consider `NC(N)=Nc1ccc2[nH]c3c(c2c1)C[C@@]1(O)[C@H]2Cc4ccc(O)c5c4[C@@]1(CCN2CC1CC1)[C@H]3O5` [Guanidinyl-naltrindole di-trifluoroacetate], for which the “scaled lipid accumulation score” value under setting [2] is no more than -0.07.

Take `NNCc1ccccc1` [Benzylhydrazine hydrochloride]: the “scaled lipid accumulation score” value under setting [2] was 0.294.

With `C[C@@H]1NCCc2cc(O)c(O)cc21` [Salsolinol hydrobromide], the “scaled lipid accumulation score” value was no more than 0.

In the case of `C#CC(C)(O)CC` (stereo not given), the “scaled lipid accumulation score” value under setting [2] is no more than 0.

Consider `Cc1nnc2n1-c1ccc(Cl)cc1C(c1ccccc1)=NC2` [Alprazolam], for which, under setting [2], the “scaled lipid accumulation score” value is no more than 0.

Regarding `Cc1ncc2n1-c1ccc(Cl)cc1C(c1ccccc1F)=NC2`, the “scaled lipid accumulation score” value under setting [2] is no more than 0.

On to `CCCCC/C=C\C=C\[C@H](CCCCCCCC(=O)O)OO`, for which the “scaled lipid accumulation score” value under setting [3] is no more than -0.021.

`C=C1[C@@H](O)[C@@H]2O[C@]3(CC[C@H](/C=C/[C@@H](C)[C@@H]4CC(C)=C[C@@]5(O[C@H](C[C@@](C)(O)C(=O)O)CC[C@H]5O)O4)O3)CC[C@H]2O[C@@H]1[C@@H](O)C[C@H](C)[C@H]1O[C@@]2(CCCCO2)CC[C@H]1C` [Okadaic acid]: the “scaled lipid accumulation score” value (library stock concentration: 600 uM) is 0.393.

With `COC1=CC(=O)O[C@@H](/C=C/c2ccccc2)C1` [Kawain], the “scaled lipid accumulation score” value was 0.119.

In the case of `COC1=CC(=O)O[C@@H](/C=C/c2ccccc2)C1` (racemic) [Kavain (+/-)], the “scaled lipid accumulation score” value (library stock concentration: 21.7 mM) was 0.117.

These data come from the supplement of paper PMC9135407.
